# From PubChem
# JMJD2A Tudor: qHTS Assay for Inhibitors of JMJD2A-Tudor Domain; Potency, µM (highest dose often 114 µM), inactives show at the top dose activity change, negative = inhibition, usual class: inhibitors; Lysine-specific demethylase 4A (Homo sapiens), O75164; AlphaScreen JMJD2A-Tudor / H3K4me3 peptide binding; 390,000 compounds, 4.4% hits; also: potency is read from the fitted curve at half-maximal effect; % is scaled to controls: 0 for no effect and ±100 for the full control effect; nearly all actives have a fitted effect of over 50% in size
# G9a block: qHTS Assay for Inhibitors of Histone Lysine Methyltransferase G9a. Histone-lysine N-methyltransferase EHMT2 (Homo sapiens), Q96KQ7. G9a H3K9 monomethylation, AlphaScreen, 2 h. Potency, µM (titrated, usually from 102 µM), without a hit: top-dose activity, negative = inhibition, most hits filed as inhibitors. 350,000 compounds, 8.8% hits; also: potency is read from the fitted curve at half-maximal effect; % is scaled to controls: 0 for no effect and ±100 for the full control effect; nearly all actives have a fitted effect of over 75% in size
#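 Chemiluminescent proximity detection of H3K9 monomethylation, read after 10 min bead incubation in the dark. Reaction: 20 nM G9a, 500 nM biotin-H3K9 peptide, 20 uM SAM cofactor, 2 h, room temperature, following 15 min enzyme-compound preincubation.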
# CtBP-E1A inh: qHTS Assay for Inhibitors of the CtBP/E1A Interaction; CtBP / adenovirus E1A interaction (AlphaScreen); AlphaScreen GST-E1A/His-CtBP binding, 1536-well; active compounds read low; activity change, % (concentration not given with the values); 340,000 compounds, 0.49% hits; AID 651724, 2012; in the data active = activity change below about -65%; inconclusive = mostly about -30% to -63%; also: % is scaled to controls: 0 for no effect and ±100 for the full control effect
#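 GST-E1A and His-tagged CtBP (125 nM each as 5X stock) were preincubated with pin-transferred compound for 2 h at 37 °C in the dark, then glutathione donor and nickel acceptor beads were added for 1 h before AlphaScreen reading.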
# BAZ2B block: qHTS Assay for Inhibitors of BAZ2B. Potency, µM (titrated, usually from 114 µM), for the others: at the highest dose activity change, negative = inhibition, actives largely listed as inhibitors. 360,000 compounds, 4.4% hits. AlphaScreen BAZ2B-H3K14Ac peptide displacement. Bromodomain adjacent to zinc finger domain protein 2B (Homo sapiens), Q9UIF8; also: potency is read from the fitted curve at half-maximal effect; % is scaled to controls: 0 for no effect and ±100 for the full control effect; nearly all actives have a fitted effect of over 60% in size
#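 Multi-concentration screen (max 110 uM) measuring displacement of acetylated histone H3 peptide from BAZ2B by AlphaScreen, using 50 nM protein, 50 nM peptide and 10 ug/mL streptavidin donor plus Ni-chelate acceptor beads.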
# Six1-Eya2 inh: qHTS Assay for Inhibitors of the Six1/Eya2 Interaction; Homeobox protein SIX1 (Homo sapiens) + Protein phosphatase EYA2 (Homo sapiens), …; AlphaScreen GST-Six1/His-Eya2 binding, biochemical; active compounds read low; activity change, % (no concentration beside the values); 360,000 compounds, 0.56% hits; in the data active = activity change below about -65%; inconclusive = mostly about -30% to -63%; also: % is scaled to controls: 0 for no effect and ±100 for the full control effect
#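 AlphaScreen luminescence read after one hour at 37 °C in darkness. Pin-transferred compounds met GST-Six1 and His-Eya2 protein (5X stock 250 nM/500 nM) plus glutathione donor and Ni-chelate acceptor beads (5X, 50 ug/mL).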
# HP1b binding inh: HTS for Inhibitors of HP1-beta Chromodomain Interactions with Methylated Histone Tails; Potency, µM (titrated, usually from 114 µM), without a hit: top-dose activity change, negative = inhibition, actives largely listed as inhibitors; AID 540317, 2011; Chromobox protein homolog 1 (Homo sapiens), P83916; AlphaScreen HP1-beta / biotin-H3K9me3 peptide binding; 390,000 compounds, 0.56% hits; also: potency is read from the fitted curve at half-maximal effect; nearly all actives have a fitted effect of over 70% in size
#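 Compound inhibition of the preformed complex between 50 nM HP1-beta and 50 nM biotinylated H3K9me3 peptide was read by AlphaScreen. Buffer was PBS pH 7.4 with 0.01% Tween-20. Incubations ran 30 min at room temperature, with 10 ug/mL donor/acceptor beads.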
# * = called active by the depositor; ? = inconclusive; / = not tested or not shown; ! = repeats disagree; [ ] = another dose, or the depositor's remark. In the library only some 10% were active in any assay of this set; here they are far more common. Unless noted, calls follow the shape of the dose curve; as a rule, active = well fitted inhibition curve with a large enough effect; inconclusive = small, poorly fitted or top-dose-only effect; inactive = no such curve, though single readings can be large or run the other way.
SMILES,JMJD2A Tudor,G9a block,CtBP-E1A inh,BAZ2B block,Six1-Eya2 inh,HP1b binding inh
O=C1O[C@@H](c2ccccc2)C[C@@H](O)[C@H](O)CCCc2ccccc21,/,/,5,/,-8,/
CC1Cc2ccccc2N1Cc1nc2scc(-c3cccs3)c2c(=O)[nH]1 (stereo unspecified),-15%,45µM*,-6,-32%,-7,22%
Cc1cccc(C)c1-n1c(C)cc(/C=N\Nc2ccc([N+](=O)[O-])cn2)c1C,28µM*,?,?,-13%,?,-23%
CCOC(=O)c1scc(-c2ccccc2)c1S(=O)(=O)Nc1cc(Cl)c(OC)cc1OC,-24%,10µM*,/,?,/,?
Cc1cc(C)cc(S(=O)(=O)c2cnc3ccccc3n2)c1,11µM*,29%,2,20%,-3,?
CCCC(=O)Nc1cc(C)c(NC(=O)c2ccccn2)cn1,?,7.9µM*,-17,50µM*,-27,37%
Cc1ccc(NC(=O)N2CC3CCCN3c3ccccc32)c(C)c1 (stereo unspecified),50µM*,-4%[59 µM],/,7%,/,?
CSc1ccc(CNC(=O)C2CCCN(S(=O)(=O)N(C)c3ccc(F)cc3)C2)cc1 (stereo unspecified),-3%,2%[59 µM],/,-3%,/,34%
Cc1ccc(CN2CCNC(=O)C2CC(=O)O)o1 (stereo unspecified),-14%,50µM*,-14,11%,6,46%
CCOc1ccc(-c2nc(C#N)c(N3CCN(CC)CC3)o2)cc1,?,50µM*,-8,?,-15,-8%
CC(=O)N/C(=C/c1ccccc1)C(=O)N1CCCCC1,-10%,50µM*,21,-1%,-3,19%
O=[N+]([O-])c1ccccc1S(=O)(=O)N1CCCCC1,-13%,14%[59 µM],-14,-8%,-3,26%
Cc1oc(-c2cccc3ccccc23)nc1CN1CCN(c2ncnc3ccccc23)CC1,?,45µM*,0,?,-13,?
CC1CCCC(C)N1C(=O)CSCc1ccc(Cl)cc1 (stereo unspecified),21%,10%,4,4%,5,22%
CCS(=O)(=O)N1Cc2ccccc2CC1C(=O)N(C)CC(=O)Nc1cccc(F)c1 (stereo unspecified),-18%,0%,0,3%,2,6%
Cc1c(CC(=O)NCCCC(=O)O)c(=O)oc2cc3occ(-c4ccccc4)c3cc12,-8%,24%,-28,-2%,?,14%
O=C(NCc1ccccc1Cl)c1ccc(Br)o1,6%,9%,2,-10%,0,38%
Cc1cc(NC(=O)/C=C/c2ccccc2)c(C(C)C)cc1O,-25%,?,/,-10%,1,24%
CCc1ccc(OCCCCCn2ccnc2)cc1,2.5µM*,10µM*,7,50µM*,0,56µM*
Cc1cccc(C)c1NC(=O)CN1C(=O)S/C(=C\c2cccn2C)C1=O,-9%,5%[59 µM],-7,6%,-2,21%
CC(C)CN(C(=O)/C=C/c1nc2ccccc2s1)C1CCS(=O)(=O)C1 (stereo unspecified),-21%,56µM*,-1,3%,4,0%
Cc1ccc(NC(=O)CN2C(=O)COc3ccc(S(=O)(=O)NC4CCCC4)cc32)c(Cl)c1,-28%,-2%[59 µM],/,-2%,/,4%
CCC(=O)NC(=S)NNC(=O)c1ccccc1[N+](=O)[O-],-9%,3.2µM*,10,?,9,38%
CC1=NN(C(=O)c2ccccc2)C(O)(c2ccc(Br)cc2)C1 (stereo unspecified),-23%,14%,2,?,2,11%
CCOC(=O)C1=C(CN2CCN(c3cccc(OC)c3)CC2)NC(=O)NC1c1ccc(OC)cc1 (stereo unspecified),?,-28%[59 µM],/,?,/,-1%
SMILES,JMJD2A Tudor,G9a block,CtBP-E1A inh,BAZ2B block,Six1-Eya2 inh,HP1b binding inh
O=C(O)c1n[nH]c2c1CC(C1CCCCC1)CC2 (stereo unspecified),-15%,1%[2.33 µM],4,71µM*,0,52%
Cc1ccc(-c2c[nH]c(=S)n2-c2ccccc2)cc1,?,0.71µM*,-21,?,-14,-14%
O=C(Cc1ccsc1)NNC(=O)c1ccccc1O,-19%,-4%,-11,-32%,-5,20%
O=C(CN1C(=O)NC2(CCCC2)C1=O)Nc1cc(Cl)ccc1N1CCCC1,-17%,/,-1,-11%,5,23%
C#CCOCCOCCOCCNc1nc(N2CCN(C(=O)[C@H]([C@@H](C)CC)n3cc(CCCCN)nn3)CC2)nc(N2CCN(C(=O)[C@H](CCCCN)n3cc(CC(C)O)nn3)CC2)n1 (stereo partly specified),-34%,-37%[2.33 µM],5,?,0,23%
COc1ccc(C)cc1NC(=O)CN1CCN(c2ccc(F)cc2)CC1,?,-15%[59 µM],-3,?,-4,-9%
CC(C)(C)C(=O)OCOP(=O)(OCOC(=O)C(C)(C)C)C(C)(Oc1ccc(O)cc1)P(=O)(OCOC(=O)C(C)(C)C)OCOC(=O)C(C)(C)C,/,3.5µM*,/,/,/,/
Cc1ccc(C(=O)Nc2ncccc2C)cc1S(=O)(=O)N1CCCCC1,-14%,-9%,-2,-4%,10,21%
CSc1nnc(NC(=O)c2ccc(S(=O)(=O)N3CCOCC3)cc2)s1,5%,10µM*,12,-4%,1,56%
FC(F)(F)c1ccccc1-c1nc(N2CCOCC2)c2ccccc2n1,/,7%[0.501 µM],/,/,/,/
Cc1ccc(-n2nc(C(=O)O)c(C)c(C#N)c2=O)cc1Cl,-17%,/,7,-11%,7,31%
CCOC(=O)c1[nH]c(C)c(C(=O)NCc2cccc(OC)c2)c1C,-25%,-38%[59 µM],/,-4%,/,15%
O=C(Nc1ccccc1N1CCCC1)c1cccc(Cl)c1Cl,?,19%[12.7 µM],2,-14%,-10,29%
CC(=O)c1cc2c(cc1NC(=O)CCn1cnnn1)OCO2,-1%,40µM*,-2,4%,-6,42%
Cc1noc(C)c1C(=O)N1CCC2(CCCN(Cc3nccs3)C2)CC1,/,0%[12.7 µM],/,/,/,/
Cc1ccc(-c2n[nH]c(=S)c3ccccc23)cc1S(=O)(=O)NCC1CCCO1 (stereo unspecified),18µM*,22µM*,-16,-33%,-12,-36%
CC12CCC(C(=O)N(CSC(=S)N/N=C\c3ccccc3O)C1=O)C2(C)C (stereo unspecified),40µM*,4.5µM*,-94*,2.8µM*,-89*,-15%
Cc1ccc(NC(=O)C2CCN(S(=O)(=O)c3cc([N+](=O)[O-])ccc3Cl)CC2)nc1,45µM*,/,/,/,-12,-17%
O=C1C(=C(I)I)c2ccccc2-c2ccccc21,25µM*,/,-13,/,-11,56µM*
CCCCn1c(N)c(N(CCOC)C(=O)CCNC(=O)c2ccc(Cl)cc2)c(=O)[nH]c1=O,-12%,-51%,7,-17%,10,57%
COc1ccc2c(-c3ccc(OCCN4CCCCC4)cc3)c(-c3ccccc3OC)sc2c1,28µM*,/,-22,/,?,-34%
